Experimental data from PubChem BioAssay.
Unmarked numbers belong to inactive results. How the calls were made is not given here.

molecular target: Pantothenate synthetase (Mycobacterium tuberculosis (strain ATCC 25618 / H37Rv)) (UniProt P9WIL5); test: Recombinant Mtb pantothenate synthetase (PanC) inhibitors, coupled enzyme, confirmatory (AID 375); details: coupled enzyme assay; at 10 µM, active compounds read high;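 further: 0% = full reaction with vehicle and 100% = no enzyme background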
Sequence (P9WIL5 whole entry, looked up): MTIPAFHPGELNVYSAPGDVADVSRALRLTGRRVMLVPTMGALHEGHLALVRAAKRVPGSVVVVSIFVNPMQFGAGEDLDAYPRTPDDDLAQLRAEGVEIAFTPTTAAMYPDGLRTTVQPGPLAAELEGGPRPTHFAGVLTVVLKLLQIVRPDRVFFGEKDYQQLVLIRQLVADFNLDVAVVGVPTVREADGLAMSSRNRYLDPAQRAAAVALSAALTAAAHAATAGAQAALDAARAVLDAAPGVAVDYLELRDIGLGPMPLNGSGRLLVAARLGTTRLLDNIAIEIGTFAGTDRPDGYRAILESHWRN

SMILES	inhibition
O=C(O)CCC(=O)NC1CCCCC1NC(=O)CCC(=O)O (stereo not drawn)	0%
CCCCCOC(=O)C1=C(C)N(C)C(=O)NC1c1cc(Br)c(O)c(OC)c1 (stereo not drawn)	0%
COc1cc(C2C3=C(CC(C)(C)CC3=O)Nc3c2c(=O)[nH]c(=O)n3Cc2ccccc2)ccc1O (stereo not drawn)	4%
Cc1nn(CC(O)Cn2c3c(c4ccccc42)CCN(C)C3=O)c(C)c1Br (stereo not drawn)	7%
CCCC1(C(=O)OC)NC(c2cc(OC)c(OC)c(OC)c2)C2C(=O)N(CC)C(=O)C21 (stereo not drawn)	0%
CCCCC(=O)Nc1nn(CCC)c2nc3ccccc3cc12	0%
Cc1cc(Cl)ccc1NC(=O)CSc1nnc(Cc2cccs2)n1Cc1ccco1	0%
CCOP(=O)(c1ccc(N(C)C)cc1)C(O)c1cc(OC)c(OC)c(OC)c1 (stereo not drawn)	0%
COc1cc2c(C#N)c(N3CCOCC3)nc(N)c2c(N)n1	0%
Cc1noc(C)c1S(=O)(=O)N1CCC(C(=O)N2CCN(Cc3ccc4c(c3)OCO4)CC2)CC1	0%
OC1(c2cccc(C(F)(F)F)c2)CCN(c2ccc(-c3ccccc3)nn2)CC1	0%
CCC(=O)Nc1ccc2nc(SCC(=O)N3CCCC3)sc2c1	0%
CC(NC(=O)c1ccco1)C(c1cccs1)N1CCN(c2ccc(F)cc2)CC1 (stereo not drawn)	0%
Cc1ccc(-c2nnc3c4ccccc4c(C)nn23)cc1S(=O)(=O)N1CCN(C)CC1	1%
CC(=O)SCCC(=O)Nc1ccccc1	0%
Cc1c(NC(=O)C2(c3ccccc3)CCOCC2)c(=O)n(-c2ccccc2)n1C	3%
O=C(NCCN1C(=O)C2C3C=CC(C3)C2C1=O)N1CCOCC1 (stereo not drawn)	0%
CCCCNC(=O)c1cc(-c2ccc(F)cc2)on1	6%
CC(=O)Nc1ccc(OC(=O)c2cccs2)cc1	0%
Cc1ccc(S(=O)(=O)N2CCCC(C(=O)NC3=NCCS3)C2)cc1 (stereo not drawn)	12%
O=C(NCC(F)(F)F)N1CCOCC1	0%
Cc1cc(NC(=O)COc2cccc3cccnc23)no1	6%
Cc1ccc(OCC(O)Cn2c(NCCc3ccccc3)nc3c2c(=O)[nH]c(=O)n3C)cc1 (stereo not drawn)	0%
